Test results published in the supplement of paper PMC10849652.
The full data set covers some 8,800 targets. This sample favours those with a hit. About 0.5% of all pairs of compound and target were hits.

These targets were tested with NC(=O)c1cnc(N[C@@H]2CCCC[C@@H]2N)nc1Nc1cccc(-n2nccn2)c1 (assay: log2 fold change, soluble protein after heating vs DMSO (PISA); higher = thermal stabilisation; K562 lysate, 10 uM; active = over 0.2 and 3.5 SD of the protein, either way, in both replicates (recomputed)).
Outline: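 K562 pellets were dounce-homogenised in PBS pH 7.4 containing 1 mM MgCl2, and the crude extract, at 1 mg/mL protein, was exposed to 10 μM compound for 30 min. Aliquots were heated for 3 min across 48°C-58°C, pooled, brought to 0.5% NP-40 at 4°C and spun at 21,000xg for 90 min, with the supernatant taken as soluble protein. TMTpro 16plex LC-MS/MS with equalised channel sums quantified that protein. Values are log-two fold changes in thermal stability relative to solvent controls, taken from duplicates.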

UniProt O60225, sequence (O60225 whole entry, looked up): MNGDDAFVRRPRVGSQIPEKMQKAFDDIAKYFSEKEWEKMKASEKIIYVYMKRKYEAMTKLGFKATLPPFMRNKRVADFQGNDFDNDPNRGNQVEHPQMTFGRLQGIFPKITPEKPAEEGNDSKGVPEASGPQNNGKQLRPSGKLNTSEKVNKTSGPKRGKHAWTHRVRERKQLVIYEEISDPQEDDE
UniProt P51532, sequence (P51532 whole entry, looked up): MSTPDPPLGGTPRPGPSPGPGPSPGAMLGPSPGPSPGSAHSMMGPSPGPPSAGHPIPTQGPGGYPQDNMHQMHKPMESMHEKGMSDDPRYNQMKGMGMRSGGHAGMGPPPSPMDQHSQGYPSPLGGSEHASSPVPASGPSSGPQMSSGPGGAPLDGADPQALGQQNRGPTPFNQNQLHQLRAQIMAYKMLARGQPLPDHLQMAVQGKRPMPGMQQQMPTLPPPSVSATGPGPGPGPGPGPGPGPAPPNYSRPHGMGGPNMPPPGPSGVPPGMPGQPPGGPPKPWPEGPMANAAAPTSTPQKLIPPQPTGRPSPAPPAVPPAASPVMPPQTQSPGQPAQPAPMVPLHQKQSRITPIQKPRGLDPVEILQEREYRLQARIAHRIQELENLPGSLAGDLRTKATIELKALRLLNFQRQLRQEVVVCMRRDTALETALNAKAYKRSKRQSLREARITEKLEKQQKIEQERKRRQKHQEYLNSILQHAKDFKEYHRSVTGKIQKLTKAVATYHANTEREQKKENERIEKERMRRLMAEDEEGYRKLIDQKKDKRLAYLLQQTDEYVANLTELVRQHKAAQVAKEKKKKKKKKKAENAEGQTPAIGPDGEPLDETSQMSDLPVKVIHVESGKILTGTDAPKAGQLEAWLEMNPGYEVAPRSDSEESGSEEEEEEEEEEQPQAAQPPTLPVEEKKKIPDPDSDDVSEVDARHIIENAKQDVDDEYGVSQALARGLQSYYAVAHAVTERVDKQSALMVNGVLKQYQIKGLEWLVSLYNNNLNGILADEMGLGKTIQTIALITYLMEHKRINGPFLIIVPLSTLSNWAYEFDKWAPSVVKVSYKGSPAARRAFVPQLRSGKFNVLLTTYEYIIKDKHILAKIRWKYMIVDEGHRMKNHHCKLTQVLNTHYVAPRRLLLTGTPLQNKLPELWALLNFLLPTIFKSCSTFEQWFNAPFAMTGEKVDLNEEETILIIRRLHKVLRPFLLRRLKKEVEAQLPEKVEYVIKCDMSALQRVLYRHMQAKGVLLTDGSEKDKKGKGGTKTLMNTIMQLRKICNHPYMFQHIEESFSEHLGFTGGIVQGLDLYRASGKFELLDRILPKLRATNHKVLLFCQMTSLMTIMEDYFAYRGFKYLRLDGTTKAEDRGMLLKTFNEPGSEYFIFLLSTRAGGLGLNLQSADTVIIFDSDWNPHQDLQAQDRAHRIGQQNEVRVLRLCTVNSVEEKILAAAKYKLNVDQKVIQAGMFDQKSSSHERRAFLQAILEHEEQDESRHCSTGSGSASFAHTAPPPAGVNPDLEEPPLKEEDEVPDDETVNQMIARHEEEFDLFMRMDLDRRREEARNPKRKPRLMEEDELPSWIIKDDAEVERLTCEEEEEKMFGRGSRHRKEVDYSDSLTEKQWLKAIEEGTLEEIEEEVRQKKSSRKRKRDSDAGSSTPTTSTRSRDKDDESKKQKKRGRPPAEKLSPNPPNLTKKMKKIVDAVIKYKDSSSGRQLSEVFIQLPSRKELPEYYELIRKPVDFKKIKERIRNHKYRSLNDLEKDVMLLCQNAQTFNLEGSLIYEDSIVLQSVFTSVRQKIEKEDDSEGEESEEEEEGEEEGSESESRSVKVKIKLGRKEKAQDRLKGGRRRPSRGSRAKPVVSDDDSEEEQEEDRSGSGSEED
UniProt Q13309, sequence (Q13309 whole entry, looked up): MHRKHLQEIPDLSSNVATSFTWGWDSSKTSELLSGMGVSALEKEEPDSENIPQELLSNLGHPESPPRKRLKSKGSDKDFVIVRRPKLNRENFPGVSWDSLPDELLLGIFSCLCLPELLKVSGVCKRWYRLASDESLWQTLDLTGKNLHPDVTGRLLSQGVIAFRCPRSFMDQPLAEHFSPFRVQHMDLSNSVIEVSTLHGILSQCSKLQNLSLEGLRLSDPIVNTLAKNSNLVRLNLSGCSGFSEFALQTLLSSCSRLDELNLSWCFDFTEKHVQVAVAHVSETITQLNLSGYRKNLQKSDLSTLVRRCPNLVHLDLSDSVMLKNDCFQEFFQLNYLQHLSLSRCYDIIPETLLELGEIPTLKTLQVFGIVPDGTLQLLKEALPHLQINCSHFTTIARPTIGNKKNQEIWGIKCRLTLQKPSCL
UniProt Q9Y2D2, sequence (Q9Y2D2 whole entry, looked up): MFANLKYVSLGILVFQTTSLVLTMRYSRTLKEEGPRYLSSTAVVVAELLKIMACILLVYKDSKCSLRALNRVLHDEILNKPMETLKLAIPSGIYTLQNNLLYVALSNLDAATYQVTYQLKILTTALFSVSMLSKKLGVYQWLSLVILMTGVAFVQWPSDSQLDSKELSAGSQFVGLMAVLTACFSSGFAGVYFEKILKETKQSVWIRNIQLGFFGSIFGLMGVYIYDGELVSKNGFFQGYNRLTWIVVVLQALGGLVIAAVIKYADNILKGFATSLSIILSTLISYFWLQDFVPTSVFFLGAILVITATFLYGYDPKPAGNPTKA
UniProt Q8IVJ1, sequence (Q8IVJ1 whole entry, looked up): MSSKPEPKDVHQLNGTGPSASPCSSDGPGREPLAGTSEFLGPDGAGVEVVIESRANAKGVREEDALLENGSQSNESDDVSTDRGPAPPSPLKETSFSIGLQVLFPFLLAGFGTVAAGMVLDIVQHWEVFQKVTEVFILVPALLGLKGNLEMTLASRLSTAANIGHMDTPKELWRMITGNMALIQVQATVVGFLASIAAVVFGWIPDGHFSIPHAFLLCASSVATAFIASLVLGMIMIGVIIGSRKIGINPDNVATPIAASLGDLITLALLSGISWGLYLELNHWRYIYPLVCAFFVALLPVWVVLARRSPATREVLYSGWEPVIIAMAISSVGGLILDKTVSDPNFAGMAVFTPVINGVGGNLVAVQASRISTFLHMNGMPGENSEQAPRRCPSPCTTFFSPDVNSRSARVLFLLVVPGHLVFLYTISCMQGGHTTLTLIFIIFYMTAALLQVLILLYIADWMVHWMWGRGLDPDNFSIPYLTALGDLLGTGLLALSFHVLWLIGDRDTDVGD
UniProt P12931, sequence (P12931 whole entry, looked up): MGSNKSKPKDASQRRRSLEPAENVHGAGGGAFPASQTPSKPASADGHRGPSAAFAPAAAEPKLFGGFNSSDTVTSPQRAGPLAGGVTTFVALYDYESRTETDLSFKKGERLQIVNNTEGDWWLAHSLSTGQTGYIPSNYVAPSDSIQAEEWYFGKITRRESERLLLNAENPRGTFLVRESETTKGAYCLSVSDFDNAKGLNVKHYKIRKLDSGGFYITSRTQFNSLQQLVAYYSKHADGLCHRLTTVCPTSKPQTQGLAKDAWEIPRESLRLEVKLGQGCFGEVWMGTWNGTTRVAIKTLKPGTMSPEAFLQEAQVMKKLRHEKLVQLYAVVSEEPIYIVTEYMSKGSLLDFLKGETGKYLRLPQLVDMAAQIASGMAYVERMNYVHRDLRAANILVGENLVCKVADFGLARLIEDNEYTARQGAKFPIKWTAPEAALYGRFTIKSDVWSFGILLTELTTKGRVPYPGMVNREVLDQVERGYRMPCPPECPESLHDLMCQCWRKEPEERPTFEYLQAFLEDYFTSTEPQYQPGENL
UniProt Q9NP59, sequence (Q9NP59 whole entry, looked up): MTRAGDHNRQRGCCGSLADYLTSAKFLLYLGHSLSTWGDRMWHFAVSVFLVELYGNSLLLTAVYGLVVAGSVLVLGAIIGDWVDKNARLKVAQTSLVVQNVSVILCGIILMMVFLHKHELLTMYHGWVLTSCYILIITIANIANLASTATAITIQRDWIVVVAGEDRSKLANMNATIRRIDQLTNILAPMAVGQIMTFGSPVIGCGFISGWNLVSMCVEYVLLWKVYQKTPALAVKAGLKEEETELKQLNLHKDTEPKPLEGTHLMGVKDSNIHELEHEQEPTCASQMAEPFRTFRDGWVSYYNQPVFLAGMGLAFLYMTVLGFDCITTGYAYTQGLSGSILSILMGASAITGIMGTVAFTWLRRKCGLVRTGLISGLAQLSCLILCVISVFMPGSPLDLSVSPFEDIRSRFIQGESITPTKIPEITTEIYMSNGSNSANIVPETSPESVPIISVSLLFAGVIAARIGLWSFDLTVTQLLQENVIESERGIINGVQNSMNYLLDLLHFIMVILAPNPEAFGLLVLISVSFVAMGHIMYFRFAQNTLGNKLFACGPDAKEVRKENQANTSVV
UniProt Q15464, sequence (Q15464 whole entry, looked up): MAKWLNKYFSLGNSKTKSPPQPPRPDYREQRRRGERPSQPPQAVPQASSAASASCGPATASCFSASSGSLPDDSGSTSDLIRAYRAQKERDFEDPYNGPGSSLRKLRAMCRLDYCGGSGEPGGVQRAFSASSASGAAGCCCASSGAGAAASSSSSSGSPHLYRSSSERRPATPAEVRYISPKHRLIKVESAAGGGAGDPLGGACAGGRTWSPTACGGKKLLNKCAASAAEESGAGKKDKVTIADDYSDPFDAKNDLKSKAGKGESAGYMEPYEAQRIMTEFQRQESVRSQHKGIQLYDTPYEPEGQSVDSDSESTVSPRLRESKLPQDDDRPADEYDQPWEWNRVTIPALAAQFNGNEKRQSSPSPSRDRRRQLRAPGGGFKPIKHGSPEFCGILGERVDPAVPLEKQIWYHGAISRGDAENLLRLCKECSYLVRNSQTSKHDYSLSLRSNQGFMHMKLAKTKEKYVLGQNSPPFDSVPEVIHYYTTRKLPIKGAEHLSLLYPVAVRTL
UniProt Q96CQ1, sequence (Q96CQ1 whole entry, looked up): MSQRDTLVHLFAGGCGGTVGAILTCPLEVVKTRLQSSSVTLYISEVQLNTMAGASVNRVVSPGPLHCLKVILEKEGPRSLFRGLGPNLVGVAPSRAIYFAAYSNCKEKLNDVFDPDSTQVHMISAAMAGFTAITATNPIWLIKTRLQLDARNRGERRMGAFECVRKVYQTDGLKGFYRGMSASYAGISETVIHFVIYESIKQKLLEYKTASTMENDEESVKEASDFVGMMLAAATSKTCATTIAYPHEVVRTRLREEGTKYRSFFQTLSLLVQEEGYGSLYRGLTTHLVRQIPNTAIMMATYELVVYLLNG

log2 fold change, inactive:
SNRPD2 (UniProt K7EJB5) 0.044
SLC12A6 isoform 2 (UniProt Q9UHW9) -0.043
SMARCA4 isoform 4 (UniProt P51532) -0.042
SLC41A1 (UniProt Q8IVJ1) 0.014
SSX5 isoform 2 (UniProt O60225) 0.026
SRC isoform 2 (UniProt P12931) 0.015
SKP2 (UniProt Q13309) -0.015
SZT2 (UniProt Q5T011) -0.009
SLC40A1 (UniProt Q9NP59) -0.035
SLC25A36 (UniProt Q96CQ1) 0.003
SPAG1 (UniProt Q07617) 0.164
SMPD2 (UniProt O60906) 0.029
SLC35A3 isoform 2 (UniProt Q9Y2D2) 0.019
SNAP23 isoform 2 (UniProt O00161) 0.046
SHB (UniProt Q15464) -0.02
TAF11 (UniProt Q15544) -0.03
